Source: PubChem (National Center for Advancing Translational Sciences (NCATS))
This is a sample that favours compounds with a hit; in the whole collection about 5.7% have one here.
ClpP mod = qHTS Assay for Activators of ClpP; Potency, µM (highest dose often 57.5 µM); purified B. subtilis ClpP, FRET peptide cleavage, 20 min; 340,000 tested, 1.9% active; ATP-dependent Clp protease proteolytic subunit (Bacillus subtilis (strain 168)), P80244; AID 651965, 2013; active = well fitted falling curve with a large enough effect; inconclusive = small, poorly fitted or top-dose-only effect; inactive = no such curve, though single readings can be large or run the other way; note: the source files actives as falling curves though it sought activators and does not explain the sign; nearly all actives have a fitted effect of over 65% in size
Target sequence (P80244 whole entry, looked up): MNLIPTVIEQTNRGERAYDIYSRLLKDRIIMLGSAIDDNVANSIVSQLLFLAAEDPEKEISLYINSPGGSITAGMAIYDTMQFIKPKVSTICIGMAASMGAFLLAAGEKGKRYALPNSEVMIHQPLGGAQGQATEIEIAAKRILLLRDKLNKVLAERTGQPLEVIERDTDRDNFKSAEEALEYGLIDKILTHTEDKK
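Purified B. subtilis ClpP, 10 microg/mL final in Tris/HCl pH8 with KCl, BSA, glycerol and Tween-20, cleaved an Abz/nitrotyrosine-quenched decapeptide. Fluorescence (ex 320, em 430) was read at 0 and 20 min at room temperature. Delta was normalized to 5.8 microM ADEP and DMSO/no-enzyme controls.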
GLP-1R agonist = activates the human GLP-1 receptor; HEK293 GLP-1R CRE-luciferase, luminescence, 4-6 h; cells express a hypersensitive GLP-1R form; Potency, µM (doses to about 45.6 µM), most hits filed as activators; 380,000 tested, 0.007% active
HEK293 tox = cytotoxicity counter-screen for GLP-1 receptor inverse agonists; Potency, µM (top dose mostly 38.3 µM), actives largely listed as inhibitors; HEK293 cAMP-luciferase reporter cells, luminescence, 24 h; AID 624418; 410,000 tested, 0.13% active;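 note: loss of luciferase light is scored as toxicity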
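1536-well qHTS counterscreen of the MLSMR; 200 cells/uL, 12 h pre-incubation, 23 nL cpd, 24 h at 37 deg C 5% CO2, luciferase detection reagent, 12 min RT, luminescence. Inhibition = undesired.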
DRD3 agonist = agonists of human D3 dopamine receptor | P35462 | D3R DiscoveRx beta-arrestin cells, luminescence, 90 min | max activation, % | 410,000 tested, 0.58% active; in the data active = max activation above about 30%
Target sequence (P35462 whole entry, looked up): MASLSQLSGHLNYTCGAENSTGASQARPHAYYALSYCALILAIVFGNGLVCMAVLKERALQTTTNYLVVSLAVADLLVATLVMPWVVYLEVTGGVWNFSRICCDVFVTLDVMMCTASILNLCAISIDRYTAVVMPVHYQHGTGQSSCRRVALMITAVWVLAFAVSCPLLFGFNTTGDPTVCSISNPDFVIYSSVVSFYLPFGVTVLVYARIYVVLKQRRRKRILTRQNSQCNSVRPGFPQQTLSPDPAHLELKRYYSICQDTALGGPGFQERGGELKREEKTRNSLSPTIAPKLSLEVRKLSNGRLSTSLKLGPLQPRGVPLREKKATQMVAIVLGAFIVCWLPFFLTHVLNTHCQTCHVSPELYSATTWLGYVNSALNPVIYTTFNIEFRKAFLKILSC
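Cells at 1500/well, incubated overnight, then treated with pinned compounds (dopamine as control) for 90 min at 37 degrees C. DiscoveRx reagent added for 30 - 60 minutes at room temperature; luminescence read.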
D3 antag = blocks the human D3 dopamine receptor. P35462. D3R cells, DiscoveRx beta-arrestin luminescence, antagonist mode; active compounds read low. max response, negative = inhibition, %. 360,000 tested, 2.5% active; in the data active = max response below about -50%; inconclusive = no clear call, values can overlap the other calls
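Cells expressing the human receptor were seeded at 1500 cells/well, incubated overnight at 37 degrees C in 5% CO2, then exposed to library compounds with dopamine controls for 90 minutes at 37 degrees C before luminescent detection.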
GLP-1R inv ag = inverse agonists of human GLP-1 receptor | Potency, µM (top dose mostly 38.3 µM), usual class: inhibitors | AID 624417 | HEK293 GLP-1R CRE-luciferase, luminescence, 24 h; GLP-1R form is constitutively active | 410,000 tested, 1.6% active | P43220; note: nearly all actives have a fitted effect of over 55% in size
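Assay principle: reduced luminescence from a cAMP-responsive reporter in HEK293 cells co-expressing a constitutively active GLP-1R. Conditions: 24 hr compound incubation, 37 deg C, 5% CO2.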
Numbers stand for hits; - = inactive; ? = inconclusive; . = not tested or not shown; [ ] = dose if it differs, or a comment. Unless noted, calls come from the whole dose curve; as a rule, active = well fitted curve in the direction sought with a large enough effect; inconclusive = small, poorly fitted or top-dose-only effect, or another doubt; inactive = no such curve, though single readings can be large; an effect the other way counts as inactive or inconclusive.

SMILES	ClpP mod	GLP-1R agonist	HEK293 tox	DRD3 agonist	D3 antag	GLP-1R inv ag
Cc1ccc2c(c1)C/C(=C/c1ccc(N(C)C)cc1)C2=O	-	.	.	.	.	.
CCCC(=O)N1CCN(c2ccc(NC(=O)c3cc4ccccc4o3)cc2Cl)CC1	-	-	?	35	-	?
COc1cc(C2C(C(=O)c3ccc(C)o3)=C(O)C(=O)N2CCCn2ccnc2)cc(OC)c1OC (centres undefined)	25.1µM	-	-	-	-	-
O=C(O)CN(CC(=O)O)CC1=CC2C(=CC1=O)Oc1cc(O)c(CN(CC(=O)O)CC(=O)O)cc1C21OC(=O)c2ccccc21 (centres undefined)	.	.	.	-	.	.
O=C(Nc1nc2ccccc2[nH]1)c1ccc(OC(F)F)cc1	.	-	-	-	-	?
COc1cccc(NC(=O)CN(C)C(=O)c2cc(S(=O)(=O)N3CCCCC3)ccc2Cl)c1	-	-	-	-	-	-
COc1ccc(CC(=O)Nc2ccc(-c3cn4cccc(C)c4n3)cc2)cc1OC	?	-	-	-	-	-
Cc1cc(C)n(CC(O)Cn2c3ccccc3c3ccccc32)n1 (centres undefined)	-	-	-	-	-	10µM
Cc1cc2c(OCC(O)CNC3CCCCC3)cccc2[nH]1 (centres undefined)	.	-	-	-	-59	?
CCN(CC)C(=O)c1cccnc1	.	-	.	-	.	.
O=C(N/N=C/c1ccc(-c2ccccc2)o1)c1ccccc1O	.	-	?	-	-	10µM
CCN(CC)c1ccc2c(C)c(Cl)c(=O)oc2c1	.	?	-	-	-	-
Cc1cc(OCC(=O)NC2CC(C)(C)NC(C)(C)C2)c(C)cc1Br	-	-	-	-	-	4.5µM
O=P(Cc1nnco1)(c1ccccc1)c1ccccc1	-	-	-	-	-63	-
COc1ccc(C(=O)NCCSCc2ccccc2)cc1OC	.	-	-	-	-51.1	-
CCCCn1c(NC(=S)Nc2ccccc2)nc2ccccc21	-	-	-	32	-	-
Cc1ccc(CN2CCC[C@]3(N[C@H](c4ccc(C(F)(F)F)cc4)[C@@H]4C(=O)N(Cc5ccccc5)C(=O)[C@@H]43)C2=O)cc1	-	-	-	-	-	?
COc1ccc(NC(=S)NC(NC(=O)c2ccccc2Cl)C(Cl)(Cl)Cl)c([N+](=O)[O-])c1 (centres undefined)	-	-	-	-	-	?
COc1cc(NC(=S)NC(=O)CCc2ccccc2)cc(OC)c1	-	-	?	-	-52.5	?
Cc1ccccc1OCC(=O)NCC(=O)OCC(=O)c1ccc2c(c1)CCCC2	-	.	.	.	.	.
CCN1CCN(c2ccc(NC(=O)c3ccc([N+](=O)[O-])o3)cc2Cl)CC1	.	-	5.6µM	-	-72	-
N#Cc1c(NC(=O)CN2C(=O)c3ccccc3C2=O)oc(-c2ccccc2)c1-c1ccccc1	-	-	-	-	?	-
CCc1ccc(NC(=O)CSC2=Nc3ccccc3C3=NC(CC(=O)NCc4ccc5c(c4)OCO5)C(=O)N23)cc1 (centres undefined)	-	.	-	-	.	-
COc1cccc(C2CC(c3cccs3)=NN2C(=O)CSc2nc3ccccc3o2)c1OC (centres undefined)	8.91µM	-	-	-	-	-
Clc1ncnc2scc(-c3ccc(Br)cc3)c12	.	-	-	-	-54.1	?
SMILES	ClpP mod	GLP-1R agonist	HEK293 tox	DRD3 agonist	D3 antag	GLP-1R inv ag
COc1ccc(C2=NN(C(=O)COC(=O)c3ccc(S(C)(=O)=O)c([N+](=O)[O-])c3)C(c3ccco3)C2)cc1 (centres undefined)	-	-	?	-	-56	?
CCOc1ccc(OC(=O)NC(c2ccccc2)C(Cl)(Cl)Cl)cc1 (centres undefined)	-	-	-	-	-	-
O=C(NCCN1CCN(C(=O)c2c(F)cccc2F)CC1)C(=O)Nc1ccc(Cl)cc1	-	-	-	-	-	-
CN(C)CCCNc1nc2sc3c(c2c(=O)n1CCc1ccccc1)CCCCC3	-	-	?	-	-	3.16µM
Cc1cc(C(F)(F)F)cc(NNC(=O)NC(=O)c2c(F)cccc2Cl)n1	.	-	-	-	-	11.2µM
CCC(=O)Nc1cccc(C2=NOC3(C2)C[C@@H](C(N)=O)N(C(=O)C(c2ccccc2)c2ccccc2)C3)c1 (some centres undefined)	-	-	-	-	-	-
CCOCCCNC(=O)C1CCCN(Cc2nc(-c3ccc(CC)cc3)oc2C)C1 (centres undefined)	-	.	-	-	.	?
Cc1cccc(NC(=O)c2c([N+](=O)[O-])c(C(C)(C)C)nn2C)c1	-	-	-	-	-	5.01µM
O=c1c2ccccc2n(Cc2c(F)cccc2Cl)c(=O)n1CCc1ccccc1	-	-	-	-	.	-
C=C1C(=O)[C@]23C[C@H]1CCC2[C@]1(C)CCC[C@@](C)(C(=O)O)C1C[C@@H]3O (some centres undefined)	-	-	?	-	-89	1.8µM
Cc1nc(C(F)(F)F)ccc1C(=O)N1CCC1(C)C(=O)NCc1cccs1 (centres undefined)	-	-	-	-	-91	-
Cc1cccc(-n2ncc3c(NCCCN4CCCC4=O)ncnc32)c1	28.2µM	-	-	-	-	-
O=C(C1CC(=O)N(c2ccccc2)C1)N1CCN(c2ccccc2F)CC1 (centres undefined)	-	-	-	-	-	-
CC(CN(C)Cc1ccccc1)OC(=O)c1cccc(F)c1 (centres undefined)	-	-	-	-	-60	-
COc1cccc(-n2c(SCC(=O)Nc3nnc(C)s3)nc3c([nH]c4ccccc43)c2=O)c1	-	-	-	-	.	-
O=C(Nc1ccncc1)c1ccc(NS(=O)(=O)c2cccc(F)c2)cc1	32µM	-	-	-	-	-
O=Cc1c(Cl)nc2ccccn12	.	-	-	-	-	-
CCc1ccc(Nc2n[n+](-c3ccccc3)c(-c3cccc(C)c3)s2)cc1	-	-	-	-	-52	?
Cc1cc(C)c(C#N)c(N2CCSCC2)n1	35µM	-	-	-	-	-
Cc1ccc(S(=O)(=O)NC2CC(C)(C)NC(C)(C)C2)c(C)c1C	-	-	-	-	-	?
Cc1ccc(S(=O)(=O)N2CCCCC2)cc1NC(=O)c1cncc(Br)c1	11µM	-	-	-	-	-
CCOCCCn1c(=N)c(C(=O)NCc2ccccc2)cc2c(=O)n3ccccc3nc21	-	-	-	-	.	-
